In PubChem BioAssay (NCATS):
Inconclusive results are not listed. Calls of active or inactive are those of the source. Unless noted, calls come from the whole dose curve; as a rule, active = well fitted curve in either direction with a large enough effect (not every such curve was filed as active); inconclusive = small, poorly fitted or top-dose-only effect, or another doubt; inactive = flat fitted curve, though single readings scatter.

Tests used:
[1] = target: Lysosomal acid glucosylceramidase (Homo sapiens) (UniProt P04062); assay: Glucocerebrosidase-p2 (AID 348; in the data active = potency below about 10 µM; note: potency is the fitted concentration of half-maximal effect); details: purified GBA, blue fluorogenic substrate, 40 min
Sequence of Lysosomal acid glucosylceramidase (Homo sapiens) (P04062 whole entry, looked up): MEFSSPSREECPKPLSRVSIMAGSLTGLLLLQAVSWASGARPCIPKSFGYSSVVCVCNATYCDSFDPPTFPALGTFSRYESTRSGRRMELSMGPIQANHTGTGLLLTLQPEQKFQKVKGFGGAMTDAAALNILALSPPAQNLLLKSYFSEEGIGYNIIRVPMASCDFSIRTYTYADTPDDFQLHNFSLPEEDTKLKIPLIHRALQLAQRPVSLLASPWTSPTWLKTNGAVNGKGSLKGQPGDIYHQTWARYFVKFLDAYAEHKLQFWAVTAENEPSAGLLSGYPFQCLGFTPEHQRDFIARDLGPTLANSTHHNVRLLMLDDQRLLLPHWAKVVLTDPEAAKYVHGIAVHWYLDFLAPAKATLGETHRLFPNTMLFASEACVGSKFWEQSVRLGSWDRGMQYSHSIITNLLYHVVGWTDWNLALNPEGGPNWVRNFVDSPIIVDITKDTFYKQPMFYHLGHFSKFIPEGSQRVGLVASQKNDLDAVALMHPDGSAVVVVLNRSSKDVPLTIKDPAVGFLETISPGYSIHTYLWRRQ
Method in brief: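 Compounds titrated from 0.6 nM upwards against 0.2 nM enzyme in pH 5.9 citric acid/KH2PO4, taurocholate, tween-20; blue fluorogenic substrate 80 uM, 40 min room temperature, stopped and read Ex 365/Em 440 for AC50.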

[2] = NFAT Signaling Pathway (AID 444); details: Jurkat NFAT-bla M1, carbachol, beta-lactamase ratio, 5 h; at 7.69 µM (top of the series) unless noted;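 note: carbachol stimulus at about its EC50 of 1 µM final; % is set by controls: 0 for no effect and ±100 for the full control effect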
Method in brief: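 Jurkat cells with NFAT-driven β-lactamase reporter and co-expressed M1 receptor, stimulated with carbachol (final 1 uM, ~EC50), compound titration, 5 h at 37 °C. CCF4 loaded 1 h at RT; 460/530 nm ratio gave %activity and AC50.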

[3] = Stat Signaling Pathway (AID 446); details: ME-180 SIE beta-lactamase reporter, IL-6 stimulated, 5 h; at 7.69 µM (top of the series) unless noted;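 note: ME-180 cervical cancer cells given 40 pM IL-6 alongside compound; SIE-controlled beta-lactamase reporter measured as 460/530 nm FRET emission ratio; % is set by controls: 0 for no effect and ±100 for the full control effect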
Method in brief: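 ME-180 cells carrying a SIE-driven beta-lactamase reporter are stimulated with 40 pM IL-6 for 5 h at 37C in the presence of compound. The 460/530 nm FRET substrate ratio is read after 2.5 h at RT. Data are normalised to 300 pM IL-6 and to 125 nM JAK inhibitor controls.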

[4] = target: Glucocorticoid receptor (Homo sapiens) (UniProt P04150); assay: GR-GFP Redistribution (AID 450;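 active = compounds whose dose series gives a full or clear partial fitted curve of increased nuclear translocation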; note: potency is the fitted concentration of half-maximal effect); details: U2OS GR-GFP nuclear translocation, laser cytometry, 2 h
Sequence of Glucocorticoid receptor (Homo sapiens) (P04150 whole entry, looked up, the tested form may be a part): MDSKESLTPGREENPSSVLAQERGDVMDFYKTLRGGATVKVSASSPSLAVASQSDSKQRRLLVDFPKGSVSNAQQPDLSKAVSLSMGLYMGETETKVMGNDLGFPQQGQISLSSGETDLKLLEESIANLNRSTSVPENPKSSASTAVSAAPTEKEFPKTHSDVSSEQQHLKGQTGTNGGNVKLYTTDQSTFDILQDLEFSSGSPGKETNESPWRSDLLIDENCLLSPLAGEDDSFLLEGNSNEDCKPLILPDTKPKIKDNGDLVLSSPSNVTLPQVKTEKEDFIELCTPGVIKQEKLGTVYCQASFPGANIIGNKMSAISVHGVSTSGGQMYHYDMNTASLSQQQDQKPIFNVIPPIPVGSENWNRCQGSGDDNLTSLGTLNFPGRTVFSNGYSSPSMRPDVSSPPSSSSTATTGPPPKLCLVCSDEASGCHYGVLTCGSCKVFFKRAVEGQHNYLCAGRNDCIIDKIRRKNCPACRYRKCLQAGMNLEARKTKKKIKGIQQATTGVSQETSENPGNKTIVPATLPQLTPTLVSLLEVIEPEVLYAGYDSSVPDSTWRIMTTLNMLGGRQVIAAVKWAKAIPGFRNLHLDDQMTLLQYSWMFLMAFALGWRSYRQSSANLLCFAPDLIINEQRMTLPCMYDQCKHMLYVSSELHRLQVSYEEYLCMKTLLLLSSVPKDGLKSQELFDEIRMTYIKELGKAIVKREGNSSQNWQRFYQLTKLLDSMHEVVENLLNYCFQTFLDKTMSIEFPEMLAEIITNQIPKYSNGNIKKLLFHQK

[5] = target: Glucocorticoid receptor (Homo sapiens) (UniProt P04150); assay: GR-EFC Redistribution (AID 451; calls by dose curve; note: potency is the fitted concentration of half-maximal effect); details: CHO-K1 GR-EFC translocation, beta-gal luminescence, 2 h
Method in brief: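 CHO-K1 cells expressing nuclear EA and GR-ED fragments of b-gal; compounds titrated up to 46 uM final, 2 h at 37 C. GR nuclear translocation read as complemented b-gal luminescence after 1 h RT detection.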

[6] = target: Mitogen-activated protein kinase 10 (Mus musculus) (UniProt Q61831); assay: JNK3 AlphaScreen Assay (AID 530); details: JNK3 lysate, c-Jun phosphorylation; series mostly up to 11.4 µM;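 note: kinase came from lysate of stimulated human HepG2 cells; signal reports phosphorylation of biotinylated GST-cJun 1-79 at Ser73 with 10 µM ATP; % is set by controls: 0 for no effect and ±100 for the full control effect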
Method in brief: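 Pre-activated (IL-1β/TNFα) JNK3 in HepG2 lysates phosphorylates biotin-GST-cJun(1-79), 10 uM ATP; anti-phospho-cJun(Ser73) AlphaScreen read at room temperature, pH 7.6 Tris buffer. Compounds pre-incubated 15 min as titrations.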

[7] = target: 3',5'-cyclic-AMP phosphodiesterase 4B (Homo sapiens) (UniProt Q07343); assay: qHTS Assay for Inhibitors of PDE-IV (AID 607; active = well fitted activation curve with a large enough effect in the main read-out, with a control signal flat, not every such curve was filed as active; note: % of control where 0% means no effect); details: HEK293 ACTOne CNG channel cells, membrane potential fluorescence; series mostly up to 22.9 µM
Sequence of 3',5'-cyclic-AMP phosphodiesterase 4B (Homo sapiens) (Q07343 whole entry, looked up): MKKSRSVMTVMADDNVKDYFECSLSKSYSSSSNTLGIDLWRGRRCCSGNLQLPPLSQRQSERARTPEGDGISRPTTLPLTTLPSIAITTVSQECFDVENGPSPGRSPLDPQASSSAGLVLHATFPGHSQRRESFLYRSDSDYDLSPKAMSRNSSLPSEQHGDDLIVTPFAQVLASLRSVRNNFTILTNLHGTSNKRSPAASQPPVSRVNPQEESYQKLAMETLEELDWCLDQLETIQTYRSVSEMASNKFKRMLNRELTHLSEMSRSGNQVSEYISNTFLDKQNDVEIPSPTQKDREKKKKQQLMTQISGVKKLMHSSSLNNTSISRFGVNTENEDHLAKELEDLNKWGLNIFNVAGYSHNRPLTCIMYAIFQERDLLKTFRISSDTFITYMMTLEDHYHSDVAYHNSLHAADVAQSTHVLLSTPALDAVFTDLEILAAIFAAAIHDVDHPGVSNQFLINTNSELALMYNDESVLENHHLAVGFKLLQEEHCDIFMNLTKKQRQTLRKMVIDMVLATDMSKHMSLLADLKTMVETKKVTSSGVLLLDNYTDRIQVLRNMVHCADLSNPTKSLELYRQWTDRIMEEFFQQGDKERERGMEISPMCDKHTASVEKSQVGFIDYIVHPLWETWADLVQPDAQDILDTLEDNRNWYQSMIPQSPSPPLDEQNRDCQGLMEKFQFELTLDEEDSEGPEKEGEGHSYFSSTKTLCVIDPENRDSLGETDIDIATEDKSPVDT
Method in brief: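 HEK293 ACTOne cells with CNG channel (1000/well), endogenous PDE4; membrane potential dye, compounds up to 22.9 uM final. Fluorescence Ex 535/Em 590; RO 20-1724 (100 uM final) as reference.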

[8] = target: Cytochrome P450 2D6 (Homo sapiens) (UniProt P10635); assay: qHTS Assay for Inhibitors and Substrates of Cytochrome P450 2D6 (AID 891; active = well fitted curve in the direction sought with a large enough effect; an effect the other way counts as inactive or inconclusive; note: nearly all actives have a fitted effect of over 60% in size; note: potency is the fitted concentration of half-maximal effect); details: recombinant CYP2D6, luciferin-ME EGE luminescence; series mostly up to 11.4 µM
Sequence of Cytochrome P450 2D6 (Homo sapiens) (P10635 whole entry, looked up): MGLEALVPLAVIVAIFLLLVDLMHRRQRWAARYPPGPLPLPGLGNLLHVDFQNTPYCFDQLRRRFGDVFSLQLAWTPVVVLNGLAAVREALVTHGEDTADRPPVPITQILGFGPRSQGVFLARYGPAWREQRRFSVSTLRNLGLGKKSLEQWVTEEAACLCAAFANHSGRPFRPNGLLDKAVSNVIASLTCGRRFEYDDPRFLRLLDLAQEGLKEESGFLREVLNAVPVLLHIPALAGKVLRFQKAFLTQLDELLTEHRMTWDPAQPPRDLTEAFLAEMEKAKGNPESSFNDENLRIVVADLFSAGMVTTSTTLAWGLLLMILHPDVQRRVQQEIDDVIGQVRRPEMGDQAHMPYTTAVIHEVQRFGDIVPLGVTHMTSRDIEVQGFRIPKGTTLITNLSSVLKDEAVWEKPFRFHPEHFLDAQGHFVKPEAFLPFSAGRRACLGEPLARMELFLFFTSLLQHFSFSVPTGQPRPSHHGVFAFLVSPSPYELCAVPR
Method in brief: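 Human CYP2D6 (5 nM) with 30 uM Luciferin-ME EGE (at Km) in 100 mM KPO4, compound preincubated 10 min, then NADPH regeneration system for 60 min at room temperature. Luciferin read by luminescence; normalized to 1.43 uM quinidine.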

[9] = target: Cytochrome P450 1A2 (Homo sapiens) (UniProt P05177); assay: p450-cyp1a2 (AID 410; calls by dose curve;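 note: -100% = full effect of reference inhibitor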); details: recombinant CYP1A2, luciferin-ME demethylation, luminescence; series mostly up to 11.4 µM
Sequence of Cytochrome P450 1A2 (Homo sapiens) (P05177 whole entry, looked up): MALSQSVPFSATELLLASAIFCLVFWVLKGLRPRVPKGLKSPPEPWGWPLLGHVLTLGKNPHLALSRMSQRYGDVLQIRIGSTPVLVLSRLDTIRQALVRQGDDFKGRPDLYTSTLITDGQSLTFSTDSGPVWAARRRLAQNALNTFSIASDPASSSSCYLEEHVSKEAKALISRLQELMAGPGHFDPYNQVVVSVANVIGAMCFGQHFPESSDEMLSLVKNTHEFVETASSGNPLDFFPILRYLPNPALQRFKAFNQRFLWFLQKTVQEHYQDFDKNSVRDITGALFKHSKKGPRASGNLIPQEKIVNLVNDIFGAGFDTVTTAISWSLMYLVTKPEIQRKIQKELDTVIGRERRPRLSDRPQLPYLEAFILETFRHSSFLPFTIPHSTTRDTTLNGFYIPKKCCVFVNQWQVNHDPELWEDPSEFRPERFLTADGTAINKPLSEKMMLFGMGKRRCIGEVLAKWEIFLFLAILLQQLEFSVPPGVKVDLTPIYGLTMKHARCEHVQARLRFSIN
Method in brief: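 20nM CYP1A2 with 100uM Luciferin-ME (at Km) in 100mM KPO4; compound preincubated 10 min, NADPH regeneration added, 60 min at room temperature. Luciferin quantified by luminescence after detection reagent; normalized to 57 uM furafylline.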

[10] = target: Guanine nucleotide-binding protein G(i) subunit alpha-1 (Homo sapiens) (UniProt P63096); assay: qHTS Assay for Inhibitors of RGS12 GoLoco Motif Activity (Green Fluorophore) (AID 879; active = well fitted curve in the direction sought with a large enough effect; an effect the other way counts as inactive or inconclusive;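 note: 0% = labeled peptide with Gαi1 and full inhibition = labeled peptide alone without protein; negative values mean loss of peptide binding seen as reduced polarization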); details: Galphai1/FITC-RGS12 GoLoco peptide, fluorescence polarization; series mostly up to 57.1 µM
Sequence of Guanine nucleotide-binding protein G(i) subunit alpha-1 (Homo sapiens) (P63096 whole entry, looked up): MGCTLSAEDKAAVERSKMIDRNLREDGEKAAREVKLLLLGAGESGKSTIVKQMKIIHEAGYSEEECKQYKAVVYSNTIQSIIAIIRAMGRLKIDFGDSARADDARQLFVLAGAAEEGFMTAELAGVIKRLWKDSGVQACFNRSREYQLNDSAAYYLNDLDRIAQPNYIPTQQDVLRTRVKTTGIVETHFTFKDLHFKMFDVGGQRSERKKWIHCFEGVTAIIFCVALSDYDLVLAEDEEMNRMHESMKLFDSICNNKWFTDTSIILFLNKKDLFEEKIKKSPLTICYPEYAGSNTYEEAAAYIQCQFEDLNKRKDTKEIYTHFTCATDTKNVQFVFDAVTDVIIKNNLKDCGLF
Method in brief: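 Fluorescence polarization assay: 50 nM Gαi1 with 10 nM FITC-labeled RGS12 GoLoco peptide in 10 mM Tris pH 7.5, 150 mM NaCl, 0.1 mM GDP, 0.05% NP40, 10 min at room temperature with compound.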

[11] = target: Cytochrome P450 2C19 (Homo sapiens) (UniProt P33261); assay: qHTS Assay for Inhibitors and Substrates of Cytochrome P450 2C19 (AID 899; active = well fitted curve in the direction sought with a large enough effect; an effect the other way counts as inactive or inconclusive; note: % is set by controls: 0 for no effect and ±100 for the full control effect; nearly all actives have a fitted effect of over 60% in size); details: recombinant CYP2C19, luciferin-H EGE luminescence; series mostly up to 11.4 µM
Sequence of Cytochrome P450 2C19 (Homo sapiens) (P33261 whole entry, looked up): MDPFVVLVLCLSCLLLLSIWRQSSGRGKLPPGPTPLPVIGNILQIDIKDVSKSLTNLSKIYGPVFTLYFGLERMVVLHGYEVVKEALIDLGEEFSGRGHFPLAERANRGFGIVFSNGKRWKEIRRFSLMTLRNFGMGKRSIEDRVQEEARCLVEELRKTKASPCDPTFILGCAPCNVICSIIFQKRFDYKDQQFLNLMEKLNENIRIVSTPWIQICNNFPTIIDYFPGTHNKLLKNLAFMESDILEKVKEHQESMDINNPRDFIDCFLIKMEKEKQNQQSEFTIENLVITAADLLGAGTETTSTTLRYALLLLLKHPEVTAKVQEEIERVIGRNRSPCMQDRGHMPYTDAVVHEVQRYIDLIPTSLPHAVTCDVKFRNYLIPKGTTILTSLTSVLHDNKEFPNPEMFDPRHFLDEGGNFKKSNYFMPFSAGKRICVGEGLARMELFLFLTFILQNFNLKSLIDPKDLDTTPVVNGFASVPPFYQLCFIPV
Method in brief: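 Luminescent read-out of luciferin formed from Luciferin-H EGE (10uM, equal to KM). Enzyme 5nM in 50mM KPO4; compound added, 10 min at 37C, then NADPH regenerating system for 60 min at 37C. Full inhibition defined by 57uM ketoconazole.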

[12] = qHTS Assay for Identification of Small Molecule Agonists for Thrombopoietin (TPO) Signaling Pathway (AID 917; active = well fitted curve in the direction sought with a large enough effect; an effect the other way counts as inactive or inconclusive; note: % is set by controls: 0 for no effect and ±100 for the full control effect); details: TPO signaling pathway reporter cells, agonist qHTS, stimulated with TPO at its EC50; series mostly up to 38.5 µM
Method in brief: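 Murine Ba/F3 cells expressing human TPO receptor and GPIIb-promoter luciferase, IL-3-starved overnight, given compound plus TPO at 26 pM (EC50). After 24 h at 37 C, 5% CO2, luminescence read.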

[13] = target: Pyruvate kinase (Leishmania mexicana) (UniProt Q27686); assay: qHTS Validation Assay for Inhibitors of Leishmania Mexicana Pyruvate Kinase (AID 945; active = well fitted curve in the direction sought with a large enough effect; an effect the other way counts as inactive or inconclusive;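 note: 0% = DMSO only neutral control wells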); details: purified L. mexicana pyruvate kinase, enzyme activity, E451W mutant enzyme; series mostly up to 57.5 µM
Sequence of Pyruvate kinase (Leishmania mexicana) (Q27686 2-499 E452W): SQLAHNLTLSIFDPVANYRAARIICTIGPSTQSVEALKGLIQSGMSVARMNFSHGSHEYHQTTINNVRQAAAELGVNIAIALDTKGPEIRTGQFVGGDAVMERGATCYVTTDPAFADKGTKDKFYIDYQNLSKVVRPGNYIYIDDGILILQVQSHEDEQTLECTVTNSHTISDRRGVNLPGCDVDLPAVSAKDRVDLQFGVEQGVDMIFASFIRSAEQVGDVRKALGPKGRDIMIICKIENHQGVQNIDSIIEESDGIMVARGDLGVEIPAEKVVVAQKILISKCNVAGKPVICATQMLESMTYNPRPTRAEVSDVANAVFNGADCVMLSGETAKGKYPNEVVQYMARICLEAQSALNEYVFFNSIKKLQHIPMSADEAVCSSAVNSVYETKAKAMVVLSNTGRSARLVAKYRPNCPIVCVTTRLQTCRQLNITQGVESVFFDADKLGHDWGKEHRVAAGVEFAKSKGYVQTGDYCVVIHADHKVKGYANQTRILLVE
Method in brief: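 Read-out: luminescence from PKLight stop/detection reagent, data normalized to DMSO. Reaction: 0.2 nM E451W LmPYK, 0.5 mM PEP, 0.1 mM ADP, pH 7.2, 1 h room temperature.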

[14] = target: Pyruvate kinase PKM (Homo sapiens) (UniProt P14618); assay: qHTS Assay for Activators of Human Muscle Pyruvate Kinase (AID 954; active = well fitted curve in the direction sought with a large enough effect, not every such curve was filed as active;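 note: 0% = uninhibited enzyme and -100% = no enzyme or full thiadiazolimine inhibition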); details: purified human muscle pyruvate kinase, luciferase-coupled luminescence, 1 h; series mostly up to 57.5 µM
Method in brief: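 Purified human PKM2 (0.1 nM) with 0.5 mM PEP (Km) and 0.1 mM ADP in 50 mM imidazole pH 7.2, KCl, MgCl2, 1 h at room temperature; ATP formed read by coupled luciferase luminescence. Normalized to no-enzyme/110 uM thiadiazolimine inhibition; 0.3 nM enzyme column for activation.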

[15] = target: Alpha-galactosidase A (Homo sapiens) (UniProt P06280); assay: Counterscreen for Glucocerebrosidase Inhibitors: qHTS Assay for Human alpha-Galactosidase at pH 4.5 (AID 992; active = well fitted curve in the direction sought with a large enough effect; an effect the other way counts as inactive or inconclusive; note: 0% is about no effect); details: purified enzyme, fluorogenic substrate; series mostly up to 76.9 µM
Method in brief: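 Human enzyme (2 nM) with 80 uM 4-methylumbelliferyl alpha-D-galactopyranoside in 50 mM citric acid, 0.005% Tween-20, pH 4.5, 20 min at room temperature. Compounds 0.7 nM–77 uM; fluorescence Ex 365/Em 440 after pH 10 stop; AC50 from Hill fits.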

[16] = target: alpha-glucosidase (Oryza sativa, rice) (UniProt Q653V4); assay: Counterscreen for Glucocerebrosidase Inhibitors: qHTS Assay for Rice alpha-Glucosidase at pH 5.0 (AID 997; active = well fitted curve in the direction sought with a large enough effect; an effect the other way counts as inactive or inconclusive;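 note: 0% = full activity with enzyme and -100% = basal without enzyme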); details: rice alpha-glucosidase enzyme activity; series mostly up to 76.9 µM
Method in brief: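 Rice alpha-glucosidase (4 nM final) with 400 uM 4-methylumbelliferyl-alpha-D-glucopyranoside in citrate buffer pH 5.0, 20 min at room temperature, stopped at pH 10; fluorescence 365/440 nm, compounds 0.7 nM–77 uM, AC50 from Hill fits.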

[17] = target: Cytochrome P450 3A4 (Homo sapiens) (UniProt P08684); assay: qHTS Assay for Activators of Cytochrome P450 3A4 (AID 885; active = well fitted curve in the direction sought with a large enough effect; an effect the other way counts as inactive or inconclusive; note: nearly all actives have a fitted effect of over 65% in size); details: recombinant CYP3A4, Luciferin-PPXE luminescence, 60 min; series mostly up to 11.4 µM
Sequence of Cytochrome P450 3A4 (Homo sapiens) (P08684 whole entry, looked up): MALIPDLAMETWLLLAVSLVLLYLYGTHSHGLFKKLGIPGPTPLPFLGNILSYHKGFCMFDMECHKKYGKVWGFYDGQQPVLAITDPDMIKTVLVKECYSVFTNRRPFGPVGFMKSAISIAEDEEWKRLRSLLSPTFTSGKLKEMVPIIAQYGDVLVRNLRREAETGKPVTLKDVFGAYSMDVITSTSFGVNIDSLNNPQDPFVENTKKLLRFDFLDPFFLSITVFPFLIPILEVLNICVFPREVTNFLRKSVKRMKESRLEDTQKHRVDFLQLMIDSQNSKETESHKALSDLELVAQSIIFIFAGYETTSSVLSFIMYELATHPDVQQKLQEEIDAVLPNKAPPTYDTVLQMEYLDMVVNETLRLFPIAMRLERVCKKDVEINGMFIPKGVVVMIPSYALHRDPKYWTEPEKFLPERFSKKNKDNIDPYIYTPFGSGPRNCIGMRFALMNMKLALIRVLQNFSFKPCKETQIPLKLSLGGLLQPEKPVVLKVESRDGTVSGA
Method in brief: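 Human CYP3A4 (20 nM) with Luciferin-PPXE at 25 uM (its KM) in 200 mM KPO4; 10 min compound preincubation, then NADPH regeneration and 60 min reaction at RT. Luciferin read by luminescence; normalized to 57 uM ketoconazole full inhibition.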

[18] = qHTS Assay for Identification of Small Molecule Agonists for Hypoxia Response Element Signaling Pathway (AID 914; active = well fitted activation curve with a large enough effect in the signal ratio, with a control signal flat, not every such curve was filed as active; the % refers to the signal ratio; note: potency is the fitted concentration of half-maximal effect; for activation: % of control where 0% means no effect); details: ME-180 (cervical carcinoma) HRE-bla reporter, beta-lactamase ratio, CoCl2, 17 h; activation: active compounds read high
Method in brief: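 qHTS titration; ME-180 HRE-bla cells; EC50 CoCl2 co-treatment, 17 h at 37 degrees Celsius; CCF4 dye, ex 405nm, em 460nm and 530nm; %Activity from ratio; AC50.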

[19] = target: Cytochrome P450 2C9 (Homo sapiens) (UniProt P11712); assay: qHTS Assay for Inhibitors and Substrates of Cytochrome P450 2C9 (AID 883; active = well fitted curve in the direction sought with a large enough effect; an effect the other way counts as inactive or inconclusive; note: % is set by controls: 0 for no effect and ±100 for the full control effect; nearly all actives have a fitted effect of over 60% in size); details: recombinant CYP2C9, luciferin-H luminescence, 60 min; series mostly up to 11.4 µM
Method in brief: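 10nM CYP2C9 + 100uM Luciferin-H (=KM), 25mM KPO4; cpd 10 min 37C; NADPH regen, 60 min 37C; stop/detect with P450 Glo-Buffer 20 min; luminescence. Norm. to 57uM sulphaphenazole as full inhibition.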

[20] = target: Cytochrome P450 3A4 (Homo sapiens) (UniProt P08684); assay: qHTS Assay for Inhibitors and Substrates of Cytochrome P450 3A4 (AID 884; active = well fitted curve in the direction sought with a large enough effect; an effect the other way counts as inactive or inconclusive; note: % is set by controls: 0 for no effect and ±100 for the full control effect; nearly all actives have a fitted effect of over 50% in size); details: recombinant CYP3A4, Luciferin-PPXE luminescence; series mostly up to 57.1 µM
Method in brief: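 20 nM human CYP3A4 with 25 uM Luciferin-PPXE (at KM) in 200 mM KPO4, preincubated 10 min with compound; NADPH regeneration started a 60 min RT reaction. Luciferin detected by luminescence, normalized to 57 uM ketoconazole as full inhibition.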

Oc1ccc(CNCc2ccccc2)c2cccnc12
active: Potency [8] 1.58 µM
inactive: Potency [1] > 11.4 µM | activity change, negative = inhibition [2] -26.9% | activity, negative = inhibition [3] 10.2% | Potency [4] > 46 µM | Potency [5] > 9.22 µM | Potency [6] | Potency [7]

CC[C@H]1C(=O)OC[C@H]1Cc1cncn1C
inactive: Potency [1] > 11.4 µM | Potency [9] | Potency [6] | Potency [7] | outcome [10] | Potency [11] | outcome [12] | outcome [13] | outcome [14] | outcome [15] | Potency [16]

O=c1c(CCc2ccccc2)nc2cnc(Oc3ccccc3)nc2n1C[C@H]1CCCO1
inactive: Potency [1] > 11.4 µM | activity change, negative = inhibition [2] -10.8% | activity, negative = inhibition [3] -18.9% | Potency [4] > 9.22 µM | Potency [5] > 46 µM | Potency [7] | Potency [17] | activation [18] -12.6%

COc1cccc(Nc2ncc3nc(-c4ccccc4)c(=O)n(C4CC4)c3n2)c1
active: Potency [18] 3.16 µM
inactive: Potency [1] > 11.4 µM | activity change, negative = inhibition [2] -5.16% | activity, negative = inhibition [3] 28.4% | Potency [4] > 9.22 µM | Potency [5] > 46 µM | Potency [6] | Potency [7]

CC(C)c1ccc(O)c(O)c(=O)c1 (tested in a mixture with another compound)
inactive: Potency [1] > 11.4 µM | activity, negative = inhibition [3] 4.84% | Potency [4] > 46 µM | Potency [5] > 9.22 µM | Potency [6] | Potency [7]

O=S(=O)(O)c1cc(S(=O)(=O)O)c2c(N=Nc3cccc4ccccc34)c(O)ccc2c1
inactive: Potency [1] > 11.4 µM | activity change, negative = inhibition [2] 21.1% | activity, negative = inhibition [3] 5.07% | Potency [4] > 46 µM | Potency [5] > 9.22 µM | Potency [7] | Potency [19] | activity change, negative = inhibition [20] -5.78% [at 11.4 µM] | Potency [8] | Potency [11]

N[C@@H](CSC1(c2ccc(Cl)cc2)c2ccccc2-c2ccccc21)C(=O)O
inactive: Potency [1] > 11.4 µM | activity change, negative = inhibition [2] 10.1% | activity, negative = inhibition [3] -2.38% | Potency [4] > 46 µM | Potency [5] > 9.22 µM | Potency [6] | Potency [7]
